Screening data deposited in PubChem BioAssay by The Scripps Research Institute Molecular Screening Center.
NR5A2 inv ag: suppresses constitutive activity of human LRH-1 | 360,000 tested, 0.13% active | inhibition, % at 3.6 µM | AID 602396 | O00482 | HEK293T StAR-luciferase reporter, LRH-1 transfected, 24 h;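 active = inhibition above the mean inhibition of all tested compounds plus 3 SD, cut at about 73% in these data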
SRC3 inh: human NCOA3 inhibition; Q9Y6Q9; HEK293 GAL4-SRC3 luciferase reporter, luminescence; inhibition, % at 3.6 µM; 360,000 tested, 0.17% active; AID 588352;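 active = inhibition above a per-campaign cutoff, the mean of all compounds plus 3 SD, cut at about 60% in these data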;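 also: higher means less SRC3-driven luciferase light from the GAL4 reporter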
SRC1 inh: human NCOA1 inhibition; inhibition, % at 3.6 µM; HEK293 GAL4-SRC1 luciferase reporter, luminescence; 360,000 tested, 0.12% active; AID 588354;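 active = inhibition above the campaign mean plus 3 SD, with each screening campaign given its own cutoff, cut at about 60% in these data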
NR2F2 inh: inhibitors of human COUP-TFII (NR2F2); 370,000 tested, 0.7% active; inhibition, % at 8.6 µM; HEK293T NGFI-A luciferase reporter, luminescence; AID 686940;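 active = inhibition above a per-plate cutoff, mean inhibition of test wells between control levels plus 3 SD, cut at about 38% in these data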;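 also: cells cotransfected with COUP-TFII expression vector driving the NGFI-A reporter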
NCOA2 inhibitor: inhibits human steroid receptor coactivator 2; Q15596; HEK293 GAL4-SRC2 luciferase reporter, luminescence; inhibition, % at 9 µM; 370,000 tested, 0.17% active; AID 651957;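 active = inhibition above the mean inhibition of all tested compounds plus 3 SD, set per campaign, cut at about 52% in these data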
Gal4-VP16 ctr: VP16 inhibition counter-screen for COUP-TFII. 2,500 tested, 25% active. inhibition, % at 8.5 µM. shares compounds with NR2F2 inh. HEK293 Gal4-VP16 luciferase reporter, luminescence; in the data active = inhibition above about 13%
COUP-TFII conf: COUP-TFII (NR2F2) inhibition, confirmation assay. shares compounds with NR2F2 inh. HEK293 NGFI-A luciferase reporter, luminescence. inhibition, % at 8.5 µM. 2,500 tested, 45% active;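 active = mean inhibition over three repeats above a set limit taken from the earlier primary screen, cut at about 38% in these data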
A number is an active result; n = inactive; x = not tested or not shown. Rows were chosen to be rich in hits. Some 0.84% of all compounds tested hit in one or more screens of this group.

SMILES	NR5A2 inv ag	SRC3 inh	SRC1 inh	NR2F2 inh	NCOA2 inhibitor	Gal4-VP16 ctr	COUP-TFII conf
Cc1cc(=O)oc2cc(NC(=O)CC3(CC(=O)O)CCCC3)ccc12	n	n	n	n	n	x	x
COC(=O)[C@]12C[C@H](CC(=O)N3CCN(C(=O)C4CC4)CC3)C(=O)N(Cc3ccccc3)C1=C[C@H](C(C)C)O[C@@H]2C1CC1	x	x	x	n	n	x	x
O=C(/C(=C\c1ccccc1)c1nc2ccccc2[nH]1)c1ccc(Cl)cc1	n	n	n	n	n	x	x
CCOC(=O)C(NC(=O)c1ccccc1)(Nc1cccc(C)n1)C(F)(F)F (centres undefined)	n	n	n	39	n	n	n
Cc1sc(NC(=O)c2ccco2)c(C(c2cccnc2)N2CCC(C)CC2)c1C (centres undefined)	n	n	n	51	n	n	49
COc1ccc2[nH]c3c(N4CCc5ccccc5C4)ncnc3c2c1	n	n	n	n	n	x	x
CN1Cc2sc(NC(=S)NC(=O)c3ccccc3)c(C#N)c2CC1(C)C	x	x	x	40	n	n	69
CC(C)CCOc1cccc(OCC(=O)Nc2ccncc2)c1	n	n	n	62.0	n	n	55.1
CCC1(C)Cc2c(sc(NC(=S)NC(=O)c3ccccc3)c2C#N)CO1 (centres undefined)	n	n	n	n	n	x	x
O=C1NC[C@@H](CCCCN2CCN(CCc3ccccc3)C(=O)C2=O)N(CC2CCCCC2)C1=O	n	x	x	n	n	x	x
O=C(Nc1ccc(F)c(F)c1)c1ccc(F)c(S(=O)(=O)N2CCC3(CC2)OCCO3)c1	n	n	n	39.3	n	n	n
O=C(COC(=O)c1cc(-c2ccc(Cl)s2)nc2ccccc12)NCc1ccco1	n	n	n	n	n	x	x
O=C(c1ccncc1)c1ccc(N2CCN(C3CC(=O)N(Cc4cccs4)C3=O)CC2)cc1 (centres undefined)	n	n	n	38	n	n	n
CCCCOCCCNC(=O)C[C@H]1C[C@@]2(C(=O)OC)C(=C[C@H](C(C)(C)C)O[C@@H]2C)N(Cc2cccc3ccccc23)C1=O	x	x	x	n	n	x	x
O=C1C[C@@H](O)[C@H](O)c2cccc(O)c21	x	x	x	n	n	x	x
CCOP(=O)(O)c1cccc(OCCOCCOc2cccc(P(=O)(O)OCC)c2)c1	n	n	n	n	n	x	x
Cc1cccc(NC(=O)CSc2nc3c([nH]c4ccccc43)c(=O)n2C)c1	n	n	n	n	n	x	x
CC(C)(C)CN1CCN(Cc2nc(-c3ccc(F)cc3)cs2)CC1CCO (centres undefined)	n	n	n	48	n	n	n
Cc1cccc(NC2=C/C(=N/S(=O)(=O)c3cccs3)c3ccccc3C2=O)c1	n	n	n	n	n	x	x
Cc1ccc(NC(=O)CCCC(=O)O)c(-c2nc3ccccc3[nH]c2=O)c1	n	n	n	n	n	x	x
CCC1CSC(Nc2ccc(C(=O)/C=C/c3ccc(OC)c(OC)c3)cc2)=N1 (centres undefined)	n	n	n	61	n	n	n
COC(=O)NCC(c1cccnc1)N1CCN(c2ccccc2)CC1 (centres undefined)	n	n	n	n	n	x	x
Cc1nc2c(-c3ccc(F)cc3)cnn2c(N)c1-c1ccc(F)cc1	n	n	n	47	n	n	n
CN(c1cccnc1)c1ccc(NC(=O)Cc2c[nH]c3ccccc23)cc1-c1cccnc1F	x	x	x	n	n	x	x
C=CCC1(CC=C)CCCN1C(=O)c1cc(COc2ccc(C)nc2)on1	n	n	n	57	n	n	55
SMILES	NR5A2 inv ag	SRC3 inh	SRC1 inh	NR2F2 inh	NCOA2 inhibitor	Gal4-VP16 ctr	COUP-TFII conf
CC(C)Cn1c(SCC(=O)Nc2cc(Cl)c(Cl)cc2Cl)nc(O)cc1=O	n	n	n	n	n	x	x
O=C1c2[nH]nc(-c3ccccc3)c2C(c2ccc(F)cc2)N1Cc1ccccc1 (centres undefined)	x	x	x	n	n	x	x
Cc1ccc(NC(=O)c2ccccc2NS(=O)(=O)c2ccc(F)cc2)cc1S(=O)(=O)N1CCCCC1	n	n	n	38	n	n	n
O=C(NC1CCCCN(Cc2ccc(Cl)cc2)C1=O)c1ccccc1 (centres undefined)	x	x	x	n	n	x	x
CCCC[C@@H](CCCc1ccc(F)cc1)CCC(=O)N(c1ccccc1)c1ccccc1	x	x	x	n	n	x	x
CN1/C(=C\P(=O)(N(C)C)N(C)C)C(C)(C)c2ccccc21	n	n	n	46	n	n	n
CCCCCCn1ccc(=N)cc1	n	n	n	76	n	n	50
COc1cccc(CNC(=O)[C@H]2CCCN2)c1	x	x	x	n	n	x	x
Cc1cc(C)cc(NC(=O)OC2CC3CC2[C@H]2CCCCN2[C@H]3Cc2ccccc2)c1 (some centres undefined)	x	x	x	n	n	x	x
COc1ccc2nc(-c3ccccn3)[nH]c2c1	n	n	n	n	n	x	x
c1ccc(Cc2cnc(N3CCN(Cc4csc5ccccc45)CC3)nc2)cc1	x	x	x	n	n	x	x
O=C(CCc1nnc(-c2ccc(-c3ccccc3)cc2)o1)NCCc1ccccn1	n	n	n	43.3	59.5	n	n
CC1CC(C)C[N+](=C2C=C(N3CCCC3)CC(C)(C)C2)C1 (centres undefined)	n	n	n	62	n	15	59
O=C(OC12CCCN(C1)/C(=C/c1ccncc1)C2)c1ccccc1 (centres undefined)	x	x	x	45	n	n	n
CCCCOc1ncnc2c1[nH]c1ccccc12	n	n	n	49.3	n	n	n
Cn1c(SCC(=O)N2CCN(c3ccccc3)CC2)nnc1-c1c[nH]c2ccccc12	n	n	n	n	n	x	x
CN(C)c1ccc(C2Nc3ccccc3C(=O)N2CCCN2CCOCC2)cc1 (centres undefined)	n	n	n	46.9	n	n	n
Cc1ccc(C)c(N2CCN(C(=O)C34CC5CC(C3)CC(n3nnc(C)n3)(C5)C4)CC2)c1	n	n	n	47.3	n	n	n
Cc1cc(OCC(=O)Nc2ccncc2)cc(C)c1Cl	n	n	n	56.9	n	n	n
COc1ccc(CCC(=O)Nc2ccc(C)c(S(=O)(=O)N(C)C)c2)cc1OC	n	n	n	41	n	n	n
Cc1ccc2nc(NC(=O)CSCC(=O)OCC(=O)c3ccc(Br)cc3)sc2c1	n	n	n	40	n	67	49
CCOC(=O)N[C@H](C(=O)N1CCC[C@H]1C(=O)NCc1ccccc1)C(C)C	x	x	x	n	n	x	x
O=C(Nc1ccc(Cc2ccncc2)cc1)C1CCC(N2C(=O)C3C4C=CC(C4)C3C2=O)CC1 (centres undefined)	n	n	n	38	n	n	n
CCOC(=O)N1CCC(NC(=O)c2ccc3c(c2)N(C)C(=O)/C(=C/c2cccc(OC)c2)S3)CC1	n	n	n	40	n	n	53
Cc1c(C2Nc3ccccc3C2C)[nH]c2ccccc12 (centres undefined)	x	x	x	n	n	x	x
